# Results as given in PubChem BioAssay (NCATS).
# Where “and” joins values, the source holds several entries; their conditions need not be identical. Equal entries are not always repeated. Records with an inconclusive call do not appear. A number with no mark means an inactive call. Calls of active or inactive are those of the source. Calls come from the whole dose curve; as a rule, active = well fitted curve in the direction sought with a large enough effect; inconclusive = small, poorly fitted or top-dose-only effect, or another doubt; inactive = no such curve, though single readings can be large; an effect the other way counts as inactive or inconclusive.
# Key:
# [1] = target: Cellular tumor antigen p53 (Homo sapiens) (UniProt P04637); test: Primary qHTS for small molecule compounds that upregulate eGFP-tagged delta133p53alpha (in N-terminal) cells. (AID 2060322); conditions: NCI-H358 eGFP-delta133p53alpha fluorescence, 24 h; activation: active compounds read high; note: nearly all actives have a fitted effect of over 75% in size; note: potency is the fitted concentration of half-maximal effect;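 for activation: series mostly up to about 56 µM; 0% = DMSO vehicle and 100% = reference activator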
# Chain of Cellular tumor antigen p53 (Homo sapiens) (P04637 whole entry, looked up): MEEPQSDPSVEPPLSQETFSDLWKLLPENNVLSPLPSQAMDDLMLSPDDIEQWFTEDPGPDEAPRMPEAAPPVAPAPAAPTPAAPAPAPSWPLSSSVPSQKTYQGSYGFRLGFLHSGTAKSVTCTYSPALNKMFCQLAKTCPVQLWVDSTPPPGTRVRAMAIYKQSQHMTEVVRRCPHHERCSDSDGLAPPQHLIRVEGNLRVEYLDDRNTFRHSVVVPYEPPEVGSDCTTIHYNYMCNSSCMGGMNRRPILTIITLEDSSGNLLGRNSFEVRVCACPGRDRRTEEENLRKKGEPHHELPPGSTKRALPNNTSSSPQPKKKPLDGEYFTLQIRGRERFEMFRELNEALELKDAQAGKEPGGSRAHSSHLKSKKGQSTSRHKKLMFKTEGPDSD
# In short: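 NCI-H358 cells pre-induced 24 h with 10 ng/ml doxycycline to express N-terminal eGFP-delta133p53alpha, then dosed 24 h at 37C without doxycycline; fixed, Hoechst-stained, GFP intensity by laser scanning cytometry, normalized to DMSO (0%) and 57.5 uM 5-azacytidine (100%).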
# [2] = target: Aldehyde dehydrogenase, mitochondrial (Homo sapiens) (UniProt P05091); test: qHTS for Inhibitors of the Aldehyde Dehydrogenase Family (ALDH2) Primary screen (AID 2061308);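 note: plate controls were vehicle for no effect and reference inhibitor for full effect; nearly all actives have a fitted effect of over 55% in size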
# [3] = target: Retinaldehyde dehydrogenase 3 (Homo sapiens) (UniProt P47895); test: qHTS for Inhibitors of the Aldehyde Dehydrogenase Family (ALDH1A3) Primary screen (AID 2061315);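 note: plate controls were DMSO vehicle for no effect and reference inhibitor for full effect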
# [4] = BET inhibitor-based combinations targeting novel dependencies in MECOM-rearranged (r) AML: SET-2 cell line (AID 2202231); conditions: SET-2 AML cells viability, CellTiter-Glo luminescence, 48 h; viability: active compounds read low, concentration not given here; note: nearly all actives have a fitted effect of over 35% in size; note: potency is the fitted concentration of half-maximal effect;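 for viability: plate controls were DMSO treated cells for no effect and wells without cells for full effect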
# In short: (§1)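 Here, 11-point titrations of each agent were applied to 500 seeded cells and incubated 48 hr; CellTiter-Glo signal, scaled against DMSO and empty wells, was integrated as AUC, then Z-scored within the individual line.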
# [5] = BET inhibitor-based combinations targeting novel dependencies in MECOM-rearranged (r) AML: OCI-AML3 cell line (AID 2202232); conditions: Potency: OCI-AML3 viability; note: nearly all actives have a fitted effect of over 35% in size; note: potency is the fitted concentration of half-maximal effect
# In short: as §1
# [6] = BET inhibitor-based combinations targeting novel dependencies in MECOM-rearranged (r) AML: MV-4-11 cell line (AID 2202233); note: nearly all actives have a fitted effect of over 45% in size; note: potency is the fitted concentration of half-maximal effect
# In short: (§2)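 Normalized to DMSO and empty-well controls, the luminescence data from CellTiter-Glo after 48 hr drug exposure were fitted across 11 concentrations. Reported metrics are area under the dose-response curve and its Z-transformed form.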
# [7] = BET inhibitor-based combinations targeting novel dependencies in MECOM-rearranged (r) AML: UCSD-AML1 cell line (AID 2202235); note: nearly all actives have a fitted effect of over 40% in size; note: potency is the fitted concentration of half-maximal effect
# In short: as §2
# [8] = BET inhibitor-based combinations targeting novel dependencies in MECOM-rearranged (r) AML: AML-191 cell line (AID 2202236; note: nearly all actives have a fitted effect of over 35% in size; note: potency is the fitted concentration of half-maximal effect)
# In short: as §1
# [9] = BET inhibitor-based combinations targeting novel dependencies in MECOM-rearranged (r) AML: AML-194 cell line (AID 2202237; note: nearly all actives have a fitted effect of over 40% in size; note: potency is the fitted concentration of half-maximal effect)
# In short: as §1
# [10] = BET inhibitor-based combinations targeting novel dependencies in MECOM-rearranged (r) AML: HNT-34 cell line (AID 2202234); note: nearly all actives have a fitted effect of over 35% in size; note: potency is the fitted concentration of half-maximal effect
# In short: as §2
Structure (SMILES),activation [1],Potency [2],Potency [3],viability [4] [%],Potency [5],Potency [6],Potency [7],Potency [8],Potency [9],Potency [4],Potency [10],Potency [1]
CCOC(=O)c1ccnc(CNCC(=O)N(CC)CCN(C)C)c1,8.33%,inactive,inactive,104,inactive,inactive,inactive,inactive,inactive,–,–,–
CCS(=O)(=O)N1CCN(c2ccc(Nc3ncc(C(N)=O)c(NC4CC4)n3)cc2)CC1,25.7%,inactive,inactive,–,13.2 µM (active),0.417 µM (active),0.372 µM (active),4.68 µM (active),4.68 µM (active),4.17 µM (active),–,–
CC(C)S(=O)(=O)c1ccc2nccc(Nc3ccc4scnc4c3)c2c1,-14.3%,inactive,inactive,95.8,inactive,–,–,–,–,–,10.5 µM (active),–
Cc1ccccc1-n1c(Cn2nc(-c3cccc(O)c3)c3c(N)ncnc32)nc2cccc(C)c2c1=O,21.6% and 16.7%,inactive,inactive,105,1.86 µM (active),0.296 µM (active),–,–,inactive,–,14.8 µM (active),–
Cn1ncc2cc(-c3cnc(N)c(Cl)c3N3CCC4(CCNC4=O)CC3)ccc21,-11.6%,inactive,inactive,103,inactive,5.25 µM (active),10.5 µM (active),0.296 µM (active),–,–,–,–
COc1ccc(CCN2CCN(CCCc3ccccc3)CC2)cc1OC,20.6% and -1.43%,inactive,inactive,–,inactive,–,inactive,inactive,inactive,18.6 µM (active),inactive,–
CNC(=O)c1ccc(Nc2ncc(C(F)(F)F)c(NCc3nccnc3N(C)S(C)(=O)=O)n2)cc1,–,inactive,inactive,–,4.68 µM (active),0.296 µM (active),2.63 µM (active),2.95 µM (active),3.72 µM (active),3.32 µM (active),–,12 µM (active)
CCNC(=O)Nc1ncc(-c2cc(-c3c(C)cc(OC)cc3C)nc(-c3cnccn3)n2)s1,-5.36%,inactive,inactive,114,inactive,inactive,inactive,inactive,inactive,–,–,–
CC(C)C[C@H](CO)Nc1nc(S[C@@H](C)c2ccccc2)nc2nc(N)sc12,5.67%,inactive,inactive,–,26.3 µM (active),26.3 µM (active),inactive,–,–,23.5 µM (active),–,–
CN1CCC(CNc2ccc3ncc(-c4cccc(OC(F)(F)F)c4)n3n2)CC1,–,inactive,inactive,–,8.33 µM (active),–,5.9 µM (active),5.25 µM (active),4.17 µM (active),11.8 µM (active),5.25 µM (active),26.9 µM (active)
COc1ccc(F)c(F)c1C(=O)c1cnc(NC2CCN(S(C)(=O)=O)CC2)nc1N,–,inactive,inactive,–,1.86 µM (active),–,1.66 µM (active),2.09 µM (active),2.09 µM (active),2.09 µM (active),2.35 µM (active),2.73 µM (active) and 2.69 µM (active)
Cc1ccc(NC(=O)Nc2cc(C(F)(F)F)ccc2F)cc1Nc1ccc2c(c1)NC(=O)/C2=C\c1ccc[nH]1,-0.477%,inactive,inactive,–,20.9 µM (active),–,inactive,20.9 µM (active),–,23.5 µM (active),26.3 µM (active),–
CN1CCN(c2ccc(C(=O)Nc3n[nH]c4ccc(Cc5cc(F)cc(F)c5)cc34)c(NC3CCOCC3)c2)CC1,–,inactive,inactive,–,11.8 µM (active),0.468 µM (active),3.32 µM (active),5.25 µM (active),1.48 µM (active),16.6 µM (active),–,30.1 µM (active) and 216 nM (active)
CCCCc1ccc(NS(=O)(=O)c2ccc(C)c(C(=O)N3CCN(c4cccc(C)c4C)CC3)c2)cc1,-4.4%,inactive,inactive,94.4,inactive,–,inactive,inactive,–,–,inactive,–
Cc1ccc2c(c1)C(=O)[C@]1(O)CCN(c3ccccc3)C1=N2,-1.14% and -10.7%,inactive,inactive,110,18.6 µM (active),23.5 µM (active),inactive,23.5 µM (active),16.6 µM (active),–,–,–
CC(C)c1nn(-c2c(Cl)cccc2Cl)c2nc(Cc3ccc(OCCO)cc3)[nH]c(=O)c12,–,inactive,inactive,–,0.0742 µM (active),0.0417 µM (active),0.0417 µM (active),0.0295 µM (active),0.0468 µM (active),0.0417 µM (active),–,68.5 nM (active) and 60.1 nM (active)
